Test results reported in publication PMC4336329 (PLoS ONE, 2015).
Out of some 310,000 compounds screened, about 2,200 (0.71%) showed an effect of 50% or more. The effect is printed as a negative number. The sample as a whole holds a higher share of strong results than the screen did.

What follows are molecules tested against human ether-à-go-go-related gene (hERG) potassium channel (human, UniProt Q12809) (assay: primary screen, population patch clamp on CHO cells stably expressing hERG; higher = less effect of the substance).
Chain of human ether-à-go-go-related gene (hERG) potassium channel (Q12809 whole entry, looked up): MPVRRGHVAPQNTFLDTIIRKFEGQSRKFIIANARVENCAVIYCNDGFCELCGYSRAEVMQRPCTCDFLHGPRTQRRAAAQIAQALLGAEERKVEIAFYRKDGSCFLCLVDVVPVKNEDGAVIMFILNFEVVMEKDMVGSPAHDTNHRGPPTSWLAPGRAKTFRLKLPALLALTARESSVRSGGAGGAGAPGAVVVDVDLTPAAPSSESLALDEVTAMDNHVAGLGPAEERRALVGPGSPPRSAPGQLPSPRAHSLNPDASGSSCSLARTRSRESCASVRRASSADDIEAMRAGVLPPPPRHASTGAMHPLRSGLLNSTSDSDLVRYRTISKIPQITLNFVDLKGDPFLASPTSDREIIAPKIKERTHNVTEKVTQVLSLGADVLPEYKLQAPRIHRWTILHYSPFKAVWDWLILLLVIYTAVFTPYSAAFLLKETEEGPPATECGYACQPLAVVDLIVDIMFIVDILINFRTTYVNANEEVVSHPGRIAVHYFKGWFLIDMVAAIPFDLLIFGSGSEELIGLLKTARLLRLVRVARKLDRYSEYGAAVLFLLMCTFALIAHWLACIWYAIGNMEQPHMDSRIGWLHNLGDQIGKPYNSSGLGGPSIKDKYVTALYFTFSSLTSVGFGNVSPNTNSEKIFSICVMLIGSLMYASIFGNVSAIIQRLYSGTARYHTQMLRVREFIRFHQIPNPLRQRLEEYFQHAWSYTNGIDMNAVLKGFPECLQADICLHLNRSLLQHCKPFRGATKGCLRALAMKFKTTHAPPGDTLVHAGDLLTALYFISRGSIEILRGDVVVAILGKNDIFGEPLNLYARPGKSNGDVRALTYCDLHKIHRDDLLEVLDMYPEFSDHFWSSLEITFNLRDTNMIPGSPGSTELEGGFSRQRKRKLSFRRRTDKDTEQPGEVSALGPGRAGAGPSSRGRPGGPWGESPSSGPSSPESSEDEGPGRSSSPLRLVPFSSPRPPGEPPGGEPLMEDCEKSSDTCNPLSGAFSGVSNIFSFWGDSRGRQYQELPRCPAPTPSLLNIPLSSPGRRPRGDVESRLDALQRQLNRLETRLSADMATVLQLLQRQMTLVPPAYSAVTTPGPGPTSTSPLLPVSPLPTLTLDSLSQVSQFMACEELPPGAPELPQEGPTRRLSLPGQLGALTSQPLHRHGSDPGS

Row | Compound | hERG current change (%, negative = inhibition) at 1uM
1 | CC(=O)c1ccc(-c2ccc(C(=O)NC3CCCCCC3)o2)cc1 | 29.5%
2 | N#Cc1c(NC(=S)NC(=O)C2CCCC2)sc2c1CCCCC2 | 10.1%
3 | Cc1ccc(C(=O)Nc2cccc(C(=O)N3CCOCC3)c2)cc1 | 3.75%
4 | COc1ccc(CNS(=O)(=O)c2ccc3c(c2)CC(C)N3C(=O)C2CC2)cc1 (stereo not shown) | 15.1%
5 | COc1ccc(OCC(=O)Nc2ccc(OC)c(S(=O)(=O)N3CCCCC3)c2)cc1 | -2.82%
6 | O=C(C1CC(=O)N(c2ccc(F)cc2)C1)N1CCN(c2ccccc2)CC1 (stereo not shown) | -13.6%
7 | O=C(c1cc2c(ccc3ccccc32)o1)N1CCCCC1 | 14.4%
8 | Nc1ccccc1C(=O)N=Nc1[nH]c(N)c2ccccc12 | 21%
9 | COc1ccc(C(=O)N/C(=C\c2ccccc2)C(=O)NC(CC(C)C)C(=O)O)cc1 (stereo not shown) | 21.4%
10 | O=C(OCCNC(=O)c1ccc2ccccc2n1)c1ccc(F)cc1 | 4.77%
11 | COc1cccc(CC2(CO)CCCN(Cc3cn(C)c4ccccc34)C2)c1 (stereo not shown) | -54.8%
12 | COc1cccc(CC2(CO)CCCN(Cc3ccc(CO)o3)C2)c1 (stereo not shown) | -1.35%
13 | CC(NC(=O)Cc1cccs1)c1ccc2c(c1)OCO2 (stereo not shown) | -4.41%
14 | CC(C(=O)N(C)Cc1ccccc1)N1CCN(C/C=C/c2ccccc2)CC1 (stereo not shown) | -73.5%
15 | O=C(NCCN1CCOCC1)/C(=C/c1ccc(F)cc1)NC(=O)c1ccccc1 | -58.4%
16 | COc1ccc(CN2CCC(n3nccc3NC(=O)CCCc3ccccc3)CC2)cc1C | -67.3%
17 | Cc1ccc(-c2c[n+]3c(n2-c2ccccc2)CCC3)cc1.[Br-] | 1.57%
18 | CC(C(O)c1ccc(O)cc1)N1CCC(Cc2ccccc2)CC1.O=C(O)C(O)C(O)C(=O)O (stereo not shown) | -33.4%
19 | Cc1cnc(CN(C)C(=O)CC2C(=O)NCCN2Cc2cccc(F)c2F)[nH]1 (stereo not shown) | 11.2%
20 | CN(C)CCCN(C(=O)C1COc2ccccc2O1)c1nc2cc3c(cc2s1)OCO3.Cl (stereo not shown) | -21.3%
21 | Cc1ccc(-c2nn3nnnc3c3ccccc23)cc1C | -5.22%
22 | Cc1nc2ccccc2nc1CN1CCN(Cc2ccc(F)c(F)c2)C(CCO)C1 (stereo not shown) | -6.36%

Row | Compound | hERG current change (%, negative = inhibition) at 1uM
23 | CCOC(=O)C1CCN(S(=O)(=O)c2ccc(Br)c(OCC)c2)CC1 | 0.854%
24 | CCC(=O)c1ccc(N2CCN(C(=O)c3ccc(F)cc3)CC2)c(F)c1 | -10.2%
25 | O=C(Oc1ccc(N(C(=O)c2ccncc2)S(=O)(=O)c2cccs2)cc1)c1ccncc1 | 11.4%
26 | CCOc1cc([N+](=O)[O-])cc(/C=C2/NC(=O)N(Cc3ccccc3F)C2=O)c1O | 4.45%
27 | N#CCC1c2ccccc2CCN1C(=O)Nc1ccc(C(F)(F)F)cc1 (stereo not shown) | -4.23%
28 | FC(F)(F)c1ccc(-c2n[nH]c(=S)o2)nc1 | 9.8%
29 | CCOc1ccc(NC(=O)CCC(=O)c2ccc(OC)cc2)cc1 | 16.1%
30 | CCC(=O)N1CCN(c2ccc(Cl)cc2NC(=O)c2cccc([N+](=O)[O-])c2)CC1 | -32%
31 | C#CCN(N(C)c1ncc(C(F)(F)F)cc1Cl)S(=O)(=O)c1ccc2ccccc2c1 | 14.3%
32 | c1ccc(CCCN2CCOCC2)cc1 | 22.1%
33 | Clc1ccc(CN2CCC(c3nc4ccc(Cl)cc4[nH]3)CC2)cc1 | -78.7%
34 | OC(CNCCNc1ncccc1C(F)(F)F)COc1ccc(F)cc1 (stereo not shown) | -25.6%
35 | C[C@]12CCC[C@H](O1)[C@H]([C@@H](O)c1ccccc1)O2 | 16.5%
36 | COc1ccc(Nc2nc(N)nc(CN3CCN(c4ccc(F)cc4)CC3)n2)cc1 | -19.3%
37 | COc1ccc(NC(=O)CSc2nc3c(sc4ccccc43)c(=O)n2CCCN2CCCC2)cc1 | -1.35%
38 | O=[N+]([O-])c1ccc(CN2CCCCCC2)cc1 | -0.361%
39 | Cc1ccc(C2=NN(CC(=O)O)C(=O)CC2)cc1 | -9.99%
40 | CCNc1nc(N2CCCC2)nc(N2CCCC2)n1 | 0.687%
41 | O=C(CSc1nnc(CNC(=O)c2ccccc2)o1)NCc1ccc2c(c1)OCO2 | 4.4%
42 | COc1ccc(C(C)=O)cc1CN1C(=O)NC2(CCCCCCC2)C1=O | 19.8%
43 | O=C(COC(=O)c1ccccn1)NC(=O)c1ccccc1 | -5.45%
44 | CCCOc1ccc(C2=CSC3=NCCN23)cc1[N+](=O)[O-] | -68.4%

Row | Compound | hERG current change (%, negative = inhibition) at 1uM
45 | Cc1cc2[nH]c3c(c[n+](C)c4ccccc34)c2cc1C.[I-] | -75.9%
46 | COc1ccc(-c2[nH]ncc2CN2CCC(OCc3ccccn3)CC2)c(F)c1 | 2.13%
47 | CC(=O)c1ccc(NC(=S)N2CCN(c3cccc(Cl)c3)CC2)cc1 | 12.6%
48 | CCN1CCCC1Cn1cnc2c([nH]c3ccc(OC)cc32)c1=O (stereo not shown) | -58.5%
49 | O=C1OCCC1Sc1nnc(-c2ccc3c(c2)OCO3)n1-c1ccccc1 (stereo not shown) | 4.75%
50 | COc1cc(CCC(=O)OCC(=O)Nc2ccc(F)c(F)c2)cc(OC)c1OC | 3.59%
51 | Cc1cc(-c2ccc(C)c(S(=O)(=O)Nc3cc(C)on3)c2)on1 | 1.77%
52 | CCOc1cccc2sc(N(CCCN(C)C)C(=O)Cc3ccccc3)nc12.Cl | -83.7%
53 | O=C(CCN1CCN(C/C=C/c2ccccc2)CC1)Nc1ccc(Cl)cc1 | -74.1%
54 | COc1ccccc1OCC(=O)Nc1ccccc1C(=O)N1CCCC1 | 5.81%
55 | Cn1c(SCC(=O)NC2CC2)nnc1-c1ccccc1 | 6.86%
56 | CN(C(=O)c1ccc(Cl)cc1)C1=CCCCC1CCC#N (stereo not shown) | 0.644%
57 | O=C1C(Cl)=C(N2CCN(Cc3ccccc3)CC2)C(=O)N1c1ccccc1 | 8.07%
58 | Cc1ccc(Nc2nc(N)nc(CN3CCN(Cc4ccccc4)CC3)n2)cc1Cl | -24.5%
59 | CCNS(=O)(=O)c1ccc(CCC(=O)N2CCN(c3ccccc3)CC2)cc1 | 3.97%
60 | O=C(Nc1ccccc1SCC1CSc2nc3ccccc3c(=O)n21)c1ccccc1 (stereo not shown) | -24.7%
61 | Cc1cccc(NC(=O)Nc2ccc3c(c2)OCO3)n1 | 15.6%
62 | Cc1ccccc1CC1(CO)CCCN(C(=O)c2cc(Cl)ccc2F)C1 (stereo not shown) | 14.5%
63 | CN1C(=O)c2oc3ccccc3c(=O)c2C1c1ccncc1 (stereo not shown) | 5.81%
64 | CN(C)CCN1C(=O)c2oc3ccccc3c(=O)c2C1c1ccc(F)cc1 (stereo not shown) | -2.93%
65 | CCOc1ccc(N2CC(C(=O)N3CCN(c4ccccn4)CC3)CC2=O)cc1 (stereo not shown) | -9.35%
66 | CCOc1ccc(C(=O)Nc2c(C(=O)N3CCC(N4CCCCC4)CC3)oc3ccccc23)cc1 | -82%

Row | Compound | hERG current change (%, negative = inhibition) at 1uM
67 | COc1ccc(C(=O)ON=C2CCN(c3ccc([N+](=O)[O-])cc3)CC2)cc1 | -57.7%
68 | CCS(=O)(=O)NCCCc1ccccc1 | -5.33%
69 | CCn1cc(C(=O)NCCCN2CCCC(C)C2)c(=O)c2cc(S(=O)(=O)N(C)C3CCCCC3)ccc21 (stereo not shown) | -82%
70 | CCCCN(CC)Cc1c(C)[nH]c2c(ccc3ccccc32)c1=O | -49.6%
71 | COC(=O)c1cc(S(=O)(=O)NCC2CCN(Cc3ccc(C)cc3)CC2)c[nH]1 | -63%
72 | Cc1ccc(C(=O)N/C(=C/c2ccccc2)C(=O)NCc2ccncc2)cc1 | -37.7%
73 | Cc1cc(C)nc(/N=C(\N)Nc2ccc(SC(F)F)cc2)n1 | -52.9%
74 | Cn1c(-c2cccc([N+](=O)[O-])c2)cnc1NCc1cccc([N+](=O)[O-])c1.O=C(O)C(=O)O | -28.2%
75 | Cc1ccc(Nc2nc(NCCCN3CCOCC3)nc(N)c2[N+](=O)[O-])cc1C | 4.15%
76 | Cc1cccc(NC(=O)Cn2c(=O)n(Cc3ccco3)c(=N)c3c4c(sc32)COC(C)(C)C4)c1 | 3%
77 | Cc1cccc(C(=O)NCC2CCN(C(=O)c3cccc(C)c3)CC2)c1 | -2.21%
78 | O=C(CSc1nnc(-c2cccnc2)n1-c1ccccc1)Nc1ccccc1 | -44.9%
79 | O=C(CC1OC(=O)c2ccccc21)Nc1cccc(S(=O)(=O)N2CCCCCC2)c1 (stereo not shown) | 0.598%
80 | Cc1nc(-c2ccccc2)nc2[nH]c(C(C)C)cc(=O)c12 | -5.88%
81 | Cc1nonc1OCCNc1ccc([N+](=O)[O-])cc1 | -17.1%
82 | Cc1cccc(OCC(=O)Nc2ccc(C(=O)NCC(C)C)cc2)c1 | 4.42%
83 | Cc1cccc(/C=N/n2c(-c3ccccn3)n[nH]c2=S)c1 | 14.4%
84 | O=C(Nc1cnn(Cc2ccc(Cl)cc2)c1)C1CCCC1 | -7.77%
85 | CCOC(=O)C1CCN(S(=O)(=O)c2ccc3[nH]c(=O)oc3c2)CC1 | 3.58%
86 | CN(C(=O)CCN1C(=O)c2ccccc2C1=O)c1ccccc1 | 15.8%
87 | CC(=O)N1CCN(C2=NC(=O)C(=C3CCCCC3)S2)CC1 | -2.21%
88 | CCCc1ccc2c(N)c(C#N)sc2n1 | 1.34%
